Source: PubChem BioAssay (NCATS)
Records with an inconclusive call do not appear. A call without a number means that no potency is given here. Calls of active or inactive are those of the source. Calls come from the whole dose curve; as a rule, active = well fitted cell-killing curve with a large enough effect; inconclusive = small, poorly fitted or top-dose-only effect; inactive = flat fitted curve, though single readings scatter.
Potency is the fitted concentration of half-maximal effect.

Experiment: Cellular viability qHTS for adrenocortical cancer (ACC) cell line NCI-H295R (AID 1963990); note: nearly all actives have a fitted effect of over 60% in size
Details: CellTiter-Glo ATP luminescence, 48 h; series mostly up to 46.1 µM
Summary of the method: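 Adrenocortical carcinoma cells, suspended at 300 000 cells/mL in serum-free DMEM plus ITS, rested overnight before pin transfer of compound. After two days' incubation, ATP-dependent luminescence was recorded and curve-fitted.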
For `CCOC(=O)Nc1ccc(NCc2ccc(F)cc2)cc1N`, the Potency was “inactive”. For `COc1cc(CC(C)N)cc2c1OCO2` (configuration not stated), the Potency was “inactive”. With `O=C(CCCN1CCC2(CC1)C(=O)NCN2c1ccccc1)c1ccc(F)cc1` the Potency was “inactive”. For `N#Cc1nn(-c2c(Cl)cc(C(F)(F)F)cc2Cl)c(N)c1S(=O)C(F)(F)F` (configuration not stated), the Potency was 2.59 µM (active). With `CCOC(=O)CC(SP(=S)(OC)OC)C(=O)OCC` (configuration not stated) the Potency was “inactive”. For `O=[N+]([O-])c1c2ccccc2cc2ccccc12`, the Potency was “inactive”. For `CC(C)[C@H]1C(=O)N[C@H](CO)Cc2c[nH]c3cccc(c23)N1C`, the Potency was “inactive”. For `Nc1ccc(Cl)cc1`, the Potency was “inactive”. For `CCC(CC)(CNC(=O)CCCO)c1cccc(OC)c1`, the Potency was “inactive”. With `COC[C@@H](NC(C)=O)C(=O)NCc1ccccc1` the Potency was “inactive”. In the case of `COc1ccc(C(=O)N2CCCC2=O)cc1`, the Potency is reported as “inactive”. In the case of `COC(=O)[C@@]12OC[C@]34[C@H]([C@@H](O)[C@@H]1O)[C@@]1(C)CC(=O)C(O)=C(C)[C@@H]1C[C@H]3OC(=O)[C@H](OC(=O)/C=C(\C)C(C)C)[C@@H]24`, the Potency is reported as 12.6 µM (active). With `O=c1cccc2n1CC1CNC[C@H]2C1` the Potency was “inactive”. In the case of `COc1cc(CCN)cc(OC)c1OC`, the Potency is reported as “inactive”. With `COc1cc2c(cc1F)C(c1ccccc1Cl)=Nc1c(n[nH]c1C)N2` the Potency was “inactive”. With `C[C@]12CCC(=O)C=C1CC[C@@H]1[C@H]3CC[C@](C)(O)[C@@]3(C)CC[C@@H]12` the Potency was 28.2 µM (active). With `O=[N+]([O-])c1cc([As](=O)(O)O)ccc1O` the Potency was “inactive”. With `CCCN1CCO[C@@H]2c3cc(O)ccc3OC[C@H]21` the Potency was “inactive”. With `O=S(=O)(F)Cc1ccccc1` the Potency was “inactive”. In the case of `CC(C)(O)C(=O)Nc1ccc([N+](=O)[O-])c(C(F)(F)F)c1`, the Potency is reported as “inactive”. With `CN(C)c1cc2c(cc1Sc1nc3c(N)nccc3n1CCNCC(C)(C)C)OCO2` the Potency was 2.24 µM (active). With `C=CCN1C[C@H](C)N([C@H](c2ccc(C(=O)N(CC)CC)cc2)c2cccc(OC)c2)C[C@H]1C` the Potency was “inactive”.
